Experimental findings from PubChem BioAssay (NCATS) are described below.

Records with an inconclusive call do not appear. A number with no mark means an inactive call. Active and inactive are the calls of the source. The call rests on the fitted dose curve; in most records, active means well fitted inhibition curve with a large enough effect in the repeat runs; inconclusive means weak or mixed curves; inactive means no such curve, though single readings can be large or run the other way.
On the % scale 0 is the no-effect control and ±100 the full control effect; potency means the concentration at half of the fitted maximal effect.

Sequence of Cytochrome P450 2C9 (Homo sapiens) (P11712 whole entry, looked up): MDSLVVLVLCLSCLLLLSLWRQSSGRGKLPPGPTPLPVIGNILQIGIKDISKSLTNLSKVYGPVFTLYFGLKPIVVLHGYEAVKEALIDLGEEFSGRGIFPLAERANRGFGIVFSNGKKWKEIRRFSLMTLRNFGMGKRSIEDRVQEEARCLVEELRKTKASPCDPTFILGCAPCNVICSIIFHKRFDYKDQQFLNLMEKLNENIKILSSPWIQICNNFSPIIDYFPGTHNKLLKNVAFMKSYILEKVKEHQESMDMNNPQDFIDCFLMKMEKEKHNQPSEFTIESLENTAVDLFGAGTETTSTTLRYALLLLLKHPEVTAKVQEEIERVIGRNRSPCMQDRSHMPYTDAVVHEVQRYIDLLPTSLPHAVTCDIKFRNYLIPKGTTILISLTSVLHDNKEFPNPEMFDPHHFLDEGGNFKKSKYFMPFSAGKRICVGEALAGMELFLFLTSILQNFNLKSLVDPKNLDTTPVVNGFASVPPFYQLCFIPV

In the experiment the target is Cytochrome P450 2C9 (Homo sapiens) (UniProt P11712). Nature of the experiment: Cytochrome P450 family 2 subfamily C member 9 (CYP2C9) small molecule antagonists: luciferase biochemical (cell-free) qHTS assay (AID 1645842). Further: nearly all actives have a fitted effect of over 55% in size. To be noted: P450-Glo CYP2C9 enzyme assay, luciferin luminescence; series mostly up to 57.4 µM; activity change, negative = inhibition: at the top concentration. Put shortly:
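Luminescence, after 20 min with luciferin detection reagent, reflected CYP2C9 turnover during a 1 h NADPH-driven reaction at 37C. Enzyme-substrate mix contained 0.4% bovine serum albumin and was preincubated with compound 10 min at room temperature.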
In general terms: Quantitative high-throughput screening tests each substance at several concentrations.
For `O=C(Nc1ccc(N(Cc2ccsc2)C(=O)Cn2nnc3ccccc32)cc1)C1CC1`, the Potency was 1.51 µM (active).

For the molecule `CCCC(CCC)C(=O)NCc1ccc2c(cnn2-c2ccccc2OC)c1`, the Potency was 1.9 µM (active). Same read-out and setting: the value for `CS(=O)(=O)Nc1ccc2oc3c(OC(F)F)ccc(C(=O)Nc4c(Cl)cncc4Cl)c3c2c1` was 3.38 µM (active). Regarding `COc1ccc(S(=O)(=O)Nc2c(C)cc(C)cc2C)cc1`, the Potency was 2.39 µM (active). Regarding `CCNc1nc(Nc2cc(F)c(C(=O)N3CCOCC3)cc2OC)ncc1C(F)(F)F`, the Potency is 1.9 µM (active). In the case of `O=P(O)(O)OC(CO)CO`, the “activity change, negative = inhibition” value is 3.44%.

On to `CCCc1ccc(OCC(=O)N(Cc2nc(-c3cccnc3)no2)C(C)C)cc1`, for which the Potency was 2.13 µM (active). Same read-out and setting: under `COc1c(F)cccc1C(=O)N1C[C@@H](C)CC[C@H]1CNc1ccc(Br)cn1` stands 5.35 µM (active); under `Cc1noc(-c2ccc(-c3ccc(CC(=O)O)cc3)cc2)c1NC(=O)O[C@H](C)c1ccccc1Cl`, 3.01 µM (active). On the same count and under the same terms, under `CNC(=O)COC(=O)N1CCC(CCc2ccc(Cl)cc2)CC1` stands 21.3 µM (active). In the case of `O=C(NCc1ccccc1-c1ccccc1C(=O)NCCc1ccccn1)OCc1ccccc1`, the Potency was 2.68 µM (active). Same read-out and setting: under `CCOC(=O)C1=Cc2ccc(C(F)(F)C(F)(F)F)cc2N=C(N)C1` stands 12 µM (active).

As for `Cc1nc(N2CCN(C(=O)c3ccco3)CC2)c2c3c(sc2n1)CCCC3`, the Potency was 4.77 µM (active). The same measure, in the same setting: under `O=C(O)c1ccc(S(=O)(=O)N(Cc2ccc(OC(F)(F)F)cc2)c2ncc(C(F)(F)F)cc2Cl)cc1` stands 23.9 µM (active); under `CC(C)(C)c1ccc(NC(=O)N2CCN(c3ncccc3Cl)CC2)cc1`, 6.01 µM (active). Still for that read-out and setting: the value for `CC#C[C@@H](CC(=O)O)c1ccc(OCc2ccc(CN3CCC4(C=Cc5ccccc54)CC3)s2)cc1` was 23.9 µM (active). For `Cc1nnc(-c2ccc(-c3ccc(C(=O)Nc4ccc(O)c(N5CCN(C)CC5)c4)cc3)c(C)c2)o1`, the “activity change, negative = inhibition” value was -10.7%.

Turning to `CN1CC(O)c2cc(N=NC(N)=O)c(O)cc21` (stereo not given), the “activity change, negative = inhibition” value was -2.9%. Still for that read-out and setting: the value for `O=C1C(c2[nH]c3ccc(S(=O)(=O)O)cc3c2O)=Nc2ccc(S(=O)(=O)O)cc21` was 5.35%. `CC(C)c1cc2c(N3CCN(C4=NCC(C)(C)S4)CC3)ncnc2s1`: the “activity change, negative = inhibition” value was 8.58%. Turning to `Fc1ccc2c(CCNCc3cccc(OCC(F)(F)C(F)F)c3)c[nH]c2c1`, the Potency was 9.52 µM (active). As to `CNCc1cc(-c2ccccc2F)n(S(=O)(=O)c2cccnc2)c1`, the “activity change, negative = inhibition” value was -21%. Same read-out and setting: the value for `CNCCCC1(c2ccccc2)OC(C)(C)c2ccccc21` (stereo not given) was 1.05%; that for `O=C(OC1CN2CCC1CC2)N1CCc2ccccc2C1c1ccccc1` (stereo not given) was -9.39%; that for `CCc1cc2c(cc1CC)CC(NCC(O)c1ccc(O)c3[nH]c(=O)ccc13)C2` (stereo not given) was -8.23%.

Consider `Cc1ccc(S(=O)(=O)N2CCC[C@H]2c2ccc(F)cc2)cc1`, for which the “activity change, negative = inhibition” value was 3.89%. Turning to `NC(=O)c1nc(Nc2ccccc2)sc1NC(=O)C1CCCCC1`, the Potency is 0.601 µM (active). Turning to `O=C(Nc1cc(C(F)(F)F)ccc1N1CCCCC1)c1ccncc1`, the Potency was 2.13 µM (active). For the molecule `C=CS(=O)(=O)O`, the “activity change, negative = inhibition” value was -0.458%. Consider `COc1ccc([C@H](Cc2ccncc2)c2ccccc2)cc1OC1CCCC1`, for which the Potency was 0.425 µM (active).

As for `Cc1cc2c(N3CCCC3)nc(N3CCCC3)nc2n1C`, the Potency is 15.1 µM (active). For the molecule `O=C(C1CCCCC1)N(CCN1CCN(c2ccccc2O)CC1)c1ccccn1`, the Potency is 12 µM (active). For the molecule `Cc1cnn(-c2ccccc2)c1NC(=O)COCc1ccccc1`, the Potency was 10.7 µM (active). With `Cc1cc(-c2nc(-c3ccc(OC(F)(F)F)cc3)no2)nn1Cc1ccnc(N2CCN(C3CC3)CC2)c1`, the Potency was 6.01 µM (active). Same read-out and setting: the value for `O=S(=O)(Nc1cc(Cl)c(Oc2cnc3ccccc3c2)c(Cl)c1)c1ccc(Cl)cc1Cl` was 3.01 µM (active). Same read-out and setting: the value for `O=C(N[C@H](Cc1cscn1)C(=O)N[C@@H](CC1CCCCC1)[C@@H](O)[C@@H](O)C1CC1)c1nc2ccccc2[nH]1` was 1.34 µM (active).

With `c1ccc(-c2cnn3cc(-c4ccc(OCCN5CCOCC5)cc4)cnc23)cc1`, the Potency is 3.38 µM (active).

`O=C(NCCN1CCN(c2cccc3ccc(O)cc23)CC1)c1ccc(F)cc1`: the Potency was 0.601 µM (active).

In the case of `O=c1[nH]c2cccc(N3CCN(Cc4ccc(-c5ccccc5)cc4)CC3)c2o1`, the Potency is 5.35 µM (active). With `Cc1ccc(C)c(NC(=O)[C@@H]2CCCN2S(=O)(=O)c2cccc3cccnc23)c1`, the Potency was 6.74 µM (active).
